ClpP mod = qHTS Assay for Activators of ClpP | purified B. subtilis ClpP, FRET peptide cleavage, 20 min | hit rate 1.9% among 340,000 | Potency, µM (titrated, usually from 57.5 µM), inactives show at the highest dose activity change, negative = active | ATP-dependent Clp protease proteolytic subunit (Bacillus subtilis (strain 168)), P80244; active means well fitted falling curve with a large enough effect; inconclusive means small, poorly fitted or top-dose-only effect; inactive means no such curve, though single readings can be large or run the other way; further: potency means the concentration at half of the fitted maximal effect; the source files actives as falling curves though it sought activators and does not explain the sign; nearly all actives have a fitted effect of over 65% in size
Target sequence (P80244 whole entry, looked up): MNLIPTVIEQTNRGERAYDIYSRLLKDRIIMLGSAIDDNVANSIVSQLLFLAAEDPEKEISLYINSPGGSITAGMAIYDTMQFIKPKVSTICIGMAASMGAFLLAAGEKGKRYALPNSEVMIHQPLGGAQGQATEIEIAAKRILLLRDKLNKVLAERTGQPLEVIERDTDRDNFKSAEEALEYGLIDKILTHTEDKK
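ClpP 10 microg/mL final, pH 8 Tris/KCl buffer with BSA, glycerol, Tween-20; compound pinned in; FRET-FV substrate; RT 20 min; Ex320/Em430; ΔFRET vs ADEP 5.8 microM, DMSO, no enzyme.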
Menin MLL FP TR = displaces Texas Red mutant MLL peptide from human menin; hit rate 0.23% among 270,000; Potency, µM (series often up to 61.6 µM), inactives show top-dose FP activity change, negative = inhibition, usual class: inhibitors; O00255; Menin + Texas Red MLL mutant peptide, fluorescence polarization; active means well fitted inhibition curve with a large enough effect in the polarisation, with a control signal flat, not every such curve was filed as active; inconclusive means small, poorly fitted or top-dose-only effect, or effect the other way, or a change in a side signal; inactive means no such curve, though single readings can be large or run the other way; the % refers to the polarisation; further: potency means the concentration at half of the fitted maximal effect; % of control where 0% means no effect
p53 reactivation = restores transcriptional activity of mutant p53; H1299 p53-A138V BP100-luciferase reporter, luminescence, 24 h; hit rate 0.063% among 320,000; Potency, µM (highest dose often 92.2 µM), inactives show top-dose activity change, positive = activation, most hits filed as activators; AID 504706; active means well fitted activation curve with a large enough effect; inconclusive means small, poorly fitted or top-dose-only effect; inactive means no such curve, though single readings can be large or run the other way; further: potency means the concentration at half of the fitted maximal effect; % of control where 0% means no effect; nearly all actives have a fitted effect of over 45% in size
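p53-null H1299 cells stably carrying temperature-sensitive p53-A138V and a BP100-luciferase reporter were pinned with compounds (4-point, 1:5 series) and held 24 hrs at 37 deg C. Luminescence was read 10 min after detection reagent.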
CXXC DNA block = inhibitors of human MLL CXXC domain-DNA interaction; Q03164; MLL-CXXC / FITC-HOXA9 DNA fluorescence polarization; Potency, µM (titrated, usually from 115 µM), inactives show at the highest dose activity change, negative = inhibition, usual class: inhibitors; hit rate 0.037% among 290,000; AID 2662; active means well fitted inhibition curve with a large enough effect in the polarisation, with a control signal flat, not every such curve was filed as active; inconclusive means small, poorly fitted or top-dose-only effect, or effect the other way, or a change in a side signal; inactive means no such curve, though single readings can be large or run the other way; the % refers to the polarisation; further: potency means the concentration at half of the fitted maximal effect
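Purified MLL-CXXC (added from a 7 uM solution) was preincubated 5 min at ambient with pinned compounds in 50 mM Tris-HCl pH 7.5, 50 mM NaCl, 1 mM DTT, 0.05% BSA. Fluorescein-labeled HOX-A9 DNA (50 nM solution) followed, 30 min, then polarization read.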
Menin-MLL FL inh = menin-MLL binding inhibition, fluorescein peptide; Fluorescence polarization, fluorescein-MLL peptide displacement from menin; FP activity change, % at 61.4 µM; 290,000 tested, under 10 active; active means well fitted curve in the direction sought with a large enough effect in the polarisation, not every such curve was filed as active; inconclusive means small, poorly fitted or top-dose-only effect, or effect the other way, or a change in a side signal; inactive means no such curve, though single readings can be large or run the other way; the % refers to the polarisation; further: % of control where 0% means no effect
* = called active by the depositor; ? = inconclusive; . = no result given; [ ] = another dose, or the depositor's remark. The full list was thinned out, with hits kept by preference.

SMILES | ClpP mod | Menin MLL FP TR | p53 reactivation | CXXC DNA block | Menin-MLL FL inh
O=C(O)c1ccc(COc2ccc3c4c(c(=O)oc3c2)CCC4)o1 | 2.5µM* | -3% | 0% | -21% | 3
COCCCNC(=O)c1ccc2nc3ccccc3c(=O)n2c1 | 16µM* | 5% | ? | -3% | -3
COc1cccc(CNC(=O)c2ccc(-c3nc(CSc4ccccc4)c(C)o3)cc2)c1 | -14% | . | . | . | .
O=C(/C=C/C=C/c1ccccc1)c1ccco1 | -1% | 27% | 22µM* | -15% | 2
Cc1ccc(-c2nn(-c3ccccc3)cc2C2CC(c3cccs3)=NN2C(=O)CCCC(=O)O)cc1 (stereo not given) | -26% | 9% | -5% | 0% | 1
C=C[C@@]1(C)CC(=O)[C@@]2(O)[C@@]3(C)[C@@H](O)CCC(C)(C)[C@@H]3[C@H](O)[C@H](OC(C)=O)[C@@]2(C)O1 | . | 1%[24.8 µM] | . | . | 0
O=C(NC1CCCCC1)c1cc(Nc2ccccc2)nc2ccccc12 | 57% | . | . | . | .
Cc1cccc(C)c1NC(=O)CN1C(=O)S/C(=C\c2cccn2-c2cccc(C(=O)O)c2)C1=O | 28µM* | 28% | -11% | 6% | 9
CCN1CCc2c(OCC(=O)N3N=C(c4cccs4)CC3c3ccc(F)cc3)cccc2C1=O (stereo not given) | 7.9µM* | -10% | -26% | 5% | 2
COc1cc(/C=C/c2ccc3cccc(O)c3n2)cc(OC)c1OC | . | -4% | 20% | -2% | 0
O=S(=O)(c1ccc(Cl)cc1)c1nc(-c2ccccc2Br)oc1NCc1ccccc1 | 20µM* | . | . | . | .
COc1cc(OC)c(/C=C/c2ccc3ccccc3[n+]2[O-])c(OC)c1 | -3% | . | . | . | .
Cc1ccc2[nH]c3c(c2c1)CCCC3=O | ? | 5% | 0% | -6% | 1
COc1ccc(-c2cc(C(F)(F)F)nc(SCCC(=O)Nc3cccc(O)c3)n2)cc1 | -30% | . | . | . | .
CCC(C)/C=C/C1=CC2=C(Cl)C(=O)C3(C)OC(=O)C(C(=O)C(C)C(C)O)C3C2=CO1 (stereo not given) | 22µM* | -7% | 1% | -18% | 2
Cc1ccc(CNc2ccc(N3CCOCC3)cc2)cc1 | . | 0% | . | 1% | -1
COc1cc2cc(CN(CCO)S(=O)(=O)c3ccccc3Cl)c(=O)[nH]c2cc1OC | 28µM* | 5% | -2% | 0% | -2
COc1ccc2c(c1)CCC2=O | 0% | . | . | . | .
CCn1nc(C)c(/C=N/NC(=O)c2ccc3c(c2)c(C)c(C)n3Cc2ccccc2)c1C | 10µM* | -6% | -1% | 12% | 0
COc1ccc(Cn2nnnc2C(c2cc3cccc(C)c3[nH]c2=O)N2CCOCC2)cc1 (stereo not given) | -20% | -8% | 1% | -20% | -1
COc1cccc2c1Oc1ncccc1N(c1ccc(C(=O)NCc3cccc(C)c3)s1)C2 | 32µM* | . | . | . | .
Cc1csc[n+]1CC(=O)c1ccccc1 | -3% | . | . | . | .
CCOC(=O)CCc1c(C)nc2c(-c3ccccc3)c(C)[nH]n2c1=O | -28% | . | . | . | .
Cc1nc(-c2ccccc2)c(-c2ccccc2)[nH]1 | 25µM* | 7% | -17% | 1% | 3
Cn1c(-c2ccc(-c3ccccc3)cc2)c[nH]c1=S | 13µM* | 6% | 26% | -23% | -1
SMILES | ClpP mod | Menin MLL FP TR | p53 reactivation | CXXC DNA block | Menin-MLL FL inh
CSc1c(C#N)c(N)c(C#N)c2c1COC(C)(C)C2 | 14µM* | 4% | 12% | -3% | 0
COc1ccc(-n2c(N)c(C(=O)NCc3ccco3)c3nc4ccccc4nc32)c(OC)c1 | 11µM* | 17% | ? | 9% | 12
CSc1scc2c1-c1nc(SCC(=O)C(C)(C)C)ncc1CC2 | 4% | . | -1% | -6% | 2
CCC(=O)Nc1c(S(=O)(=O)c2ccccc2)c2nc3ccccc3nc2n1C(C)c1ccccc1 (stereo not given) | 32µM* | 5% | 0% | 18% | 5
NS(=O)(=O)c1ccc(NS(=O)(=O)c2ccc(C3CNC(=O)C3)cc2)cc1 (stereo not given) | 28µM* | -24% | 1% | -14% | ?
O=C(NCc1cccs1)c1ccc2c(c1)sc1nc(-c3ccc(F)cc3)cn12 | 5% | . | . | . | .
Cc1ccc(S(=O)(=O)c2nnn3c2nc(NCCc2ccccc2)c2sccc23)cc1 | 10µM* | . | . | . | .
COc1cc(-c2nc(-c3cccc(C)c3)no2)cc(OC)c1OC | -25% | 9% | 7% | -6% | 5
COc1ccc(C(=O)NN/C(C)=C/C(=O)C(F)(F)C(F)(F)C(F)(F)F)cc1 | 3.2µM* | 5% | 23% | 9% | -1
CC1(C)Cc2nc3sc4c(N(CCO)CCO)ncnc4c3cc2CO1 | 14µM* | -6% | 15% | 7% | 0
C[n+]1ccc(/C=C/c2ccc(C=S)cc2)c2ccccc21 | 3% | . | . | . | .
Cc1cccc(NC(=O)C(=O)NCC(c2cccnc2)N2CCc3ccccc3C2)c1C (stereo not given) | 0% | . | . | . | .
Nc1nc(NCc2cccc(Cl)c2)c2[nH]cnc2n1 | -1% | . | . | . | .
Cc1cccc(-c2cc3nc(C)cc(C)n3n2)c1 | . | -1% | 14% | 2% | 3
Cc1cc(=O)[nH]c(-c2ccccc2)n1 | -1% | 5% | -7% | 4% | -2
CCCCN1C(=O)C(O)(CC(=O)c2ccc(C(C)(C)C)cc2)c2ccccc21 (stereo not given) | 2% | . | . | . | .
CCOC(=O)c1ccccc1NC(=O)c1ccccc1NS(C)(=O)=O | 35µM* | 8% | 11% | 0% | -3
O=C(Nc1cccc(-c2cn3cccnc3n2)c1)c1ccc2c(c1)OCO2 | 28µM* | 6% | 12% | 23% | 1
Cc1cccc(-c2nn(C(=S)Nc3ccccc3)cc2-c2ccnc3ccccc23)n1 | . | 26% | . | . | -1
CCCCCCCCCCN1CCOCCOCCN(CCCCCCCCCC)CCOCCOCC1 | . | -2% | . | . | -1
O=C1C2C3C=CC(C4CC34)C2C(=O)N1/N=C/c1ccc(-c2cccc([N+](=O)[O-])c2)o1 (stereo not given) | 32µM* | ? | -11% | 9% | 1
C[N+]1(CC(=O)c2ccc(I)cc2)CCOCC1 | 0% | . | . | . | .
Nc1c(S(=O)(=O)c2ccccc2)c2nc3ccccc3nc2n1Cc1ccco1 | 16µM* | 54% | -7% | 5% | ?
CC(=O)N1CCN(C(=O)c2ccc(NS(=O)(=O)c3ccc(Cl)c(Cl)c3)cc2)CC1 | 14µM* | . | . | . | .
Cc1ccc(C2c3cccn3CCN2S(=O)(=O)c2ccc([N+](=O)[O-])cc2)cc1 (stereo not given) | -5% | . | . | . | .
COCCNC(=S)NCCCNc1nc2cc3c(cc2cc1C#N)OCO3 | 14µM* | -17% | -12% | 2% | -2
CN1CCN(C(=O)C(=O)Nc2c3c(nn2-c2cccc(Cl)c2)CSC3)CC1 | 0% | . | . | . | .

From PubChem
